According to PubChem BioAssay AID771 (SRMLSC, 2007):
In all, about 3,300 compounds went through this assay and about 55 (2%) were called active.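 The calls were made as follows: active = growth inhibition above 90%, meaning viable cell count by imaging cut by more than 90% versus vehicle controls; inactive = growth inhibition below 90%.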 The list comes from a sample in which actives are over-represented; it also holds similar structures and randomly drawn compounds.

Test: HT29 colon tumor cell growth inhibition, primary screen, imaging, high content imaging, 48 h, CellTiter-Glo (AID 771);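 as to condensed nuclei: condensed means Hoechst nuclear area under control median minus 1.5 SD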
Conditions: HCS imaging cell count, at 10 µM, stronger effect = higher value; for condensed nuclei: measured here: percent cells with condensed nuclei
[1] = measured here: ATP CellTiter-Glo viability inhibition

CCCCOc1cccc(-c2nnc(N)s2)c1
growth inhibition: 2.4% (inactive) | growth inhibition [1]: -0.17% | condensed nuclei: 3.96%

COCCOC(=O)C1=C(C)NC(SCC(=O)NC(C)(C)C)=C(C#N)C1c1ccco1 (stereo not given)
growth inhibition: 34.7% (inactive) | growth inhibition [1]: -24.4% | condensed nuclei: 3.96%

CCOC(=O)c1sc2c(c1C)c(=O)c(C(=O)OCC)cn2CC
growth inhibition: -35.2% (inactive) | growth inhibition [1]: -21.7% | condensed nuclei: 0.84%

N#CC1=C(N)NC(SCc2ccc(Cl)cc2)=C(C#N)C12CCCCC2
growth inhibition: 79.6% (inactive) | growth inhibition [1]: 70.5% | condensed nuclei: 17.1%

CC(C)(C)C1CCC2(CC1)C(C#N)=C(SCC(=O)Nc1ccccc1)NC(=O)C2C#N (stereo not given)
growth inhibition: 91.4% (active) | growth inhibition [1]: 71.8% | condensed nuclei: 2.13%

CCOc1ccc(C2C(C(=O)c3ccc(C)o3)=C(O)C(=O)N2CCCN(CC)CC)cc1 (stereo not given)
growth inhibition: 17% (inactive) | growth inhibition [1]: 0.35% | condensed nuclei: 1.26%

Cc1cc(=O)oc(C)c1C(=O)N[C@@H]1CCCCNC1=O
growth inhibition: -26.2% (inactive) | growth inhibition [1]: -3.89% | condensed nuclei: 2.68%

Cc1ccc2[nH]c3c(N4CCN(Cc5ccc6c(c5)OCO6)CC4)ncnc3c2c1
growth inhibition: 94.2% (active) | growth inhibition [1]: 91.8% | condensed nuclei: 25.3%

CCn1cc(C(=O)NCCCN(C)C)c(=O)c2cc(F)c(N3CCN(C)CC3)cc21
growth inhibition: 23.8% (inactive) | growth inhibition [1]: -23.1% | condensed nuclei: 4.97%

COC(=O)CN(c1nc(C)c(Br)c(OC)n1)S(=O)(=O)c1ccc(C)cc1
growth inhibition: 28.7% (inactive) | growth inhibition [1]: 6.19% | condensed nuclei: 1.9%

CC(C)CNC(=O)c1c(N)n(/N=C/c2ccccn2)c2nc3ccccc3nc12
growth inhibition: -40% (inactive) | growth inhibition [1]: -5.64% | condensed nuclei: 2.54%

c1cncc(-c2nnc3sc(-c4ccco4)nn23)c1
growth inhibition: 28% (inactive) | growth inhibition [1]: 26.6% | condensed nuclei: 21.4%

CN(C)CC(O)COc1cccc(OCC(O)CN(C)C)c1 (stereo not given)
growth inhibition: 26.5% (inactive) | growth inhibition [1]: -7% | condensed nuclei: 1.99%

CN1CCN(c2ncnc3c2[nH]c2ccc(F)cc23)CC1
growth inhibition: 64.5% (inactive) | growth inhibition [1]: 10% | condensed nuclei: 2.81%

CCCn1nnc(NC(=O)c2cc(Br)cc(Br)c2OC)n1
growth inhibition: -8.21% (inactive) | growth inhibition [1]: -15.1% | condensed nuclei: 7.92%

COC(=O)c1ccc(Nc2cc(C)nc(-c3ccccc3O)n2)cc1
growth inhibition: 12.1% (inactive) | growth inhibition [1]: 23% | condensed nuclei: 10.7%

Cc1c(=O)n(OCc2c(F)cccc2F)c2ccccc2[n+]1[O-]
growth inhibition: 7.92% (inactive) | growth inhibition [1]: 2.47% | condensed nuclei: 2.94%

COc1ccc(C(=O)CSC2=C(C#N)C3(CCCCC3)C(C#N)=C(N)N2)cc1
growth inhibition: 27% (inactive) | growth inhibition [1]: 4.09% | condensed nuclei: 7.53%

CCn1cc(C(=O)NCCc2ccccc2)c(=O)c2cc(F)c(N3CCN(C)CC3)cc21
growth inhibition: 97% (active) | growth inhibition [1]: 89.7% | condensed nuclei: 14.8%

COc1cc2nc(-c3ccccc3)nc(N3CCCC3)c2cc1OC
growth inhibition: 27.7% (inactive) | growth inhibition [1]: 3.73% | condensed nuclei: 2.25%

CCN(CC)CCOC(=O)C1(c2ccc(OC)c(OC)c2)CCCC1
growth inhibition: -76.7% (inactive) | growth inhibition [1]: -5.14% | condensed nuclei: 1.64%

COc1ccc2[nH]c3c(N4CCN(Cc5ccc6c(c5)OCO6)CC4)ncnc3c2c1
growth inhibition: 40.6% (inactive) | growth inhibition [1]: 20.9% | condensed nuclei: 3.53%

c1ccc(CN2CCN(c3ncnc4c3[nH]c3ccccc34)CC2)cc1
growth inhibition: 89.4% (inactive) | growth inhibition [1]: 57.3% | condensed nuclei: 10.8%

CCCCCCn1cc(C(=O)O)c(=O)c2ccccc21
growth inhibition: -27.6% (inactive) | growth inhibition [1]: 1.82% | condensed nuclei: 2.69%

N#CC1=C(SCC(=O)c2ccc(Cl)cc2)NC2=C(C(=O)CCC2)C1c1ccco1 (stereo not given)
growth inhibition: 92.8% (active) | growth inhibition [1]: 78.2% | condensed nuclei: 7.89%

C=CCOC(=O)C1=C(C)NC(SCC(=O)Nc2ccc(C)c(Cl)c2)=C(C#N)C1c1ccco1 (stereo not given)
growth inhibition: 91.3% (active) | growth inhibition [1]: 45.8% | condensed nuclei: 8.14%

OCCNc1ncnc2c1c(-c1ccccc1)c(-c1ccccc1)n2Cc1ccco1
growth inhibition: 37.6% (inactive) | growth inhibition [1]: 15.3% | condensed nuclei: 3.02%

N#Cc1ccc(-c2ccc(OCC(O)Cn3nnc4ccccc43)cc2)cc1 (stereo not given)
growth inhibition: 10.4% (inactive) | growth inhibition [1]: -1.94% | condensed nuclei: 1.87%

COCCNC(=O)c1c(N)n(CCC2=CCCCC2)c2nc3ccccc3nc12
growth inhibition: 39.4% (inactive) | growth inhibition [1]: 20.4% | condensed nuclei: 2.68%

C=CCN(C(=O)CCC(=O)O)C1CC(=O)N(c2ccc(OC)cc2)C1=O (stereo not given)
growth inhibition: -35.5% (inactive) | growth inhibition [1]: -24.9% | condensed nuclei: 1.95%

CCCOc1ccc(/C(O)=C2/C(=O)C(=O)N(CCCN3CCOCC3)C2c2ccncc2)cc1 (stereo not given)
growth inhibition: -41.6% (inactive) | growth inhibition [1]: -15.8% | condensed nuclei: 2.83%

CCOC(=O)Oc1ccc2c(c1)C(C)=CC(C)(C)N2C(=O)OCC
growth inhibition: 44.5% (inactive) | growth inhibition [1]: 33.4% | condensed nuclei: 1.63%

C=CCn1c(-c2ccccc2)n[nH]c1=S
growth inhibition: -21.6% (inactive) | growth inhibition [1]: -24.2% | condensed nuclei: 2.91%

Cc1ccc2[nH]c3c(N4CCOCC4)ncnc3c2c1
growth inhibition: 42.1% (inactive) | growth inhibition [1]: 15.8% | condensed nuclei: 0.48%

Cn1c(=NCC(O)COc2ccccc2)sc2ccccc21 (stereo not given)
growth inhibition: 25.5% (inactive) | growth inhibition [1]: -13.5% | condensed nuclei: 3.63%
